According to PubChem BioAssay (NCI):
Compounds without any hit were thinned out: in the full panel of roughly 83,000, 20% have a hit.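 Compound tested at a single concentration for 48 hours in 96-well plates; a percent growth value below 10 was scored as active.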 A number with no mark means an inactive call. Calls of active or inactive are those of the source.

system: SK-OV-3 ovarian; assay: NCI-60 one-dose screen, 48 h (100 = growth as untreated, 0 = no growth, -100 = all killed); settings: 10 µM unless noted

Row | Compound | growth
1 | C[n+]1ccc(Nc2ccc(NC(=O)c3ccc(Nc4cc[n+](C)c5ccc(N)cc45)cc3)cc2)cc1 | 99.1%
2 | COc1ccc(-c2nnc(COc3ccc(NC(=O)Nc4cc(C(F)(F)F)cc(C(F)(F)F)c4)cc3F)o2)cc1 | 18.4%
3 | O=C(Nc1cccc2ccccc12)c1cc2c(cc1Br)OCO2 | 80.9%
4 | O=c1[nH]c(=O)n(C2CC(O)C(CO)O2)cc1C(F)(F)F (stereo not drawn) | 74.3%
5 | Nc1cc(Cl)c(S(N)(=O)=O)cc1S(N)(=O)=O | 117%
6 | O=C(Nc1cccc([N+](=O)[O-])c1)c1cccc(C(=O)Nc2cccc([N+](=O)[O-])c2)c1 | 68.6%
7 | Cc1cc2c(cc1[N+](=O)[O-])NC(CNC(C)C)CC2 (stereo not drawn) | 99.7%
8 | CO[C@H]1/C=C/O[C@@]2(C)Oc3c(C)c(O)c4c(O)c(c(/C=N/N5C(C)CN(Cc6ccccc6)CC5C)c(O)c4c3C2=O)NC(=O)/C(C)=C\C=C\[C@H](C)[C@H](O)[C@@H](C)[C@@H](O)[C@@H](C)[C@H](OC(C)=O)[C@@H]1C (stereo partly drawn) | 116%
9 | Cn1cc(-c2csc(-c3cn(C)c4ncccc34)n2)c2cc(Br)cnc21 | 105%
10 | CCCCSc1cc(C)nc(N)n1 | 97.8%
11 | C=C(C)[C@H]1CC/C(C)=C/CC[C@]2(C)O[C@H]2CC/C(C=O)=C\C1O (stereo partly drawn) | 102%
12 | O=C1Nc2ccccc2C12Nc1cc(Cl)ccc1S2 (stereo not drawn) | 70.9%
13 | O=C(Oc1ccc[nH]c1=O)c1cccc(Cl)c1 | 103%
14 | CN(C)c1ccc(/C=C\c2ccnc3ccccc23)cc1 | 55.2%
15 | CCOC(=O)/C=C(/C)Sc1cc(O)c2ccccc2c1O | 6.27% (active)
16 | CCC(C)CC(C)C(=O)c1c(O)ccn(O)c1=O (stereo not drawn) | 65.3%
17 | CCS(=O)(=O)OCCCl | 87.4%

system: IGROV1 ovarian; assay: as above; settings: 10 µM unless noted

Row | Compound | growth
18 | Cc1cc(C)n(C(=O)c2nn(-c3ccc(Cl)cc3)cc2O)n1 | 25.3%
19 | O=C1c2ccccc2-c2c1nc1ccccc1[n+]2[O-] | 99.9%
20 | Oc1ccccc1/C=N\Nc1ccccc1 | 57.3%
21 | O=C(O)c1ccc(NC(=O)c2ccc(Nc3ccnc(C(F)(F)F)c3)cc2)cc1 | 105%
22 | CSc1nnc(C2=CC(=O)c3ccccc3C2=O)n1-c1ccccc1 | 80.4%
23 | COC(=O)[C@]12CC[C@@H](C)[C@H](C)[C@@H]1C1=CC[C@@H]3[C@@]4(C)C=C(O)C(=O)[C@@]5(C)COC(=C54)C[C@@]3(C)[C@]1(C)CC2 | -23.5% (active)
24 | COc1ccc(OC)c(NC(=O)c2cc3oc4ccccc4c3cc2O)c1 | 56.1%
25 | COc1ccc2[nH]cc(/C=C3/C(=O)Nc4ccc(Cl)cc43)c2c1 | 54.4%
26 | CN1CCN(Cc2ccc(NC(=O)c3[nH]ncc3Nc3ccnc4ccnn34)cc2)CC1 | 58.3%
27 | Cc1cc(O)c2c(c1)C[C@H]1[C@@H]3CC[C@H]4CC(=O)CC[C@]4(C)[C@H]3CC(=O)[C@]21C | 126%
28 | COc1ccccc1[C@H]1c2[nH]c3ccccc3c2C[C@H]2C(=O)N(CCCCCCC(=O)NO)CC(=O)N12 | 41.1%
29 | c1csc([C@@H]2C[C@@H]3Cc4ccc5ccccc5c4N2O3)c1 | 105%
30 | CN(CC(=O)Nc1nc2ccccc2[nH]1)S(=O)(=O)c1ccc(Cl)cc1 | -28.9% (active)
31 | OCc1nnn(-c2ccccc2)c1CO | 108%
32 | COc1ccc(C(=O)Nc2nc(-c3ccc(Cl)cc3)cs2)cc1 | 112%
33 | CCCc1cc(=O)n2c(C(=O)Nc3ccccc3OC)c(C(=O)Nc3ccc(F)cc3)sc2n1 | -12.6% [30 µM] (active)
34 | O=[N+]([O-])c1ccc2c(c1)S(=O)c1cc([N+](=O)[O-])ccc1N2 | 117%
35 | C[C@@H]1CC[C@H]2[C@@H](C)C(O)O[C@@H]3O[C@]4(C)CC[C@@H]1[C@]32OO4 (stereo partly drawn) | 38.9%
36 | NC(=O)c1ccccc1NC(=O)c1ccccc1Cl | 96%
37 | COC(=O)CC1=C(C)/C(=C/c2[nH]c(-c3ccc[nH]3)cc2OC)N=C1C | 11.3%

system: OVCAR-3 ovarian; assay: as above; settings: 10 µM unless noted

Row | Compound | growth
38 | Cc1cc(C)n(C(=O)c2nn(-c3ccc(Cl)cc3)cc2O)n1 | 50.9%
39 | C[n+]1ccc(Nc2ccc(NC(=O)c3ccc(Nc4cc[n+](C)c5ccc(N)cc45)cc3)cc2)cc1 | 115%
40 | COc1ccc(-c2nnc(COc3ccc(NC(=O)Nc4cc(C(F)(F)F)cc(C(F)(F)F)c4)cc3F)o2)cc1 | 2.67% (active)
41 | O=C1c2ccccc2-c2c1nc1ccccc1[n+]2[O-] | 107%
42 | Oc1ccccc1/C=N\Nc1ccccc1 | 79.1%
43 | O=C(O)c1ccc(NC(=O)c2ccc(Nc3ccnc(C(F)(F)F)c3)cc2)cc1 | 104%
44 | CSc1nnc(C2=CC(=O)c3ccccc3C2=O)n1-c1ccccc1 | 91.6%
45 | COC(=O)[C@]12CC[C@@H](C)[C@H](C)[C@@H]1C1=CC[C@@H]3[C@@]4(C)C=C(O)C(=O)[C@@]5(C)COC(=C54)C[C@@]3(C)[C@]1(C)CC2 | -92% (active)
46 | O=C(Nc1cccc2ccccc12)c1cc2c(cc1Br)OCO2 | 104%
47 | COc1ccc(OC)c(NC(=O)c2cc3oc4ccccc4c3cc2O)c1 | 137%
48 | COc1ccc2[nH]cc(/C=C3/C(=O)Nc4ccc(Cl)cc43)c2c1 | 18.1%
49 | CN1CCN(Cc2ccc(NC(=O)c3[nH]ncc3Nc3ccnc4ccnn34)cc2)CC1 | 53.7%
50 | Cc1cc(O)c2c(c1)C[C@H]1[C@@H]3CC[C@H]4CC(=O)CC[C@]4(C)[C@H]3CC(=O)[C@]21C | 98%
51 | COc1ccccc1[C@H]1c2[nH]c3ccccc3c2C[C@H]2C(=O)N(CCCCCCC(=O)NO)CC(=O)N12 | 48.2%
52 | c1csc([C@@H]2C[C@@H]3Cc4ccc5ccccc5c4N2O3)c1 | 102%
53 | O=C(Nc1cccc([N+](=O)[O-])c1)c1cccc(C(=O)Nc2cccc([N+](=O)[O-])c2)c1 | 71.1%

Row | Compound | growth
54 | CN(CC(=O)Nc1nc2ccccc2[nH]1)S(=O)(=O)c1ccc(Cl)cc1 | 91%
55 | OCc1nnn(-c2ccccc2)c1CO | 117%
56 | Cc1cc2c(cc1[N+](=O)[O-])NC(CNC(C)C)CC2 (stereo not drawn) | 96.6%
57 | COc1ccc(C(=O)Nc2nc(-c3ccc(Cl)cc3)cs2)cc1 | 111%
58 | Cn1cc(-c2csc(-c3cn(C)c4ncccc34)n2)c2cc(Br)cnc21 | 119%
59 | CCCc1cc(=O)n2c(C(=O)Nc3ccccc3OC)c(C(=O)Nc3ccc(F)cc3)sc2n1 | 51.3% [30 µM]
60 | O=[N+]([O-])c1ccc2c(c1)S(=O)c1cc([N+](=O)[O-])ccc1N2 | 113%
61 | C=C(C)[C@H]1CC/C(C)=C/CC[C@]2(C)O[C@H]2CC/C(C=O)=C\C1O (stereo partly drawn) | 124%
62 | C[C@@H]1CC[C@H]2[C@@H](C)C(O)O[C@@H]3O[C@]4(C)CC[C@@H]1[C@]32OO4 (stereo partly drawn) | 30.1%
63 | O=C1Nc2ccccc2C12Nc1cc(Cl)ccc1S2 (stereo not drawn) | 76.3%
64 | O=C(Oc1ccc[nH]c1=O)c1cccc(Cl)c1 | 102%
65 | CCOC(=O)/C=C(/C)Sc1cc(O)c2ccccc2c1O | 13.4%
66 | CCC(C)CC(C)C(=O)c1c(O)ccn(O)c1=O (stereo not drawn) | 19%
67 | NC(=O)c1ccccc1NC(=O)c1ccccc1Cl | 109%
68 | COC(=O)CC1=C(C)/C(=C/c2[nH]c(-c3ccc[nH]3)cc2OC)N=C1C | -17.7% (active)
